Shown are actives, neighbours in structure and some others; about 2.5% of the full set was active somewhere.
MEKK3 PB1 HTS = modulators of MEKK3-MEK5 PB1 binding, primary screen, biochemical, wildtype MEKK3, multiplex bead flow cytometry, Alexa488-MEK5 | Mitogen-activated protein kinase kinase kinase 3 (Homo sapiens), Q99759 | bead-based flow cytometry, Alexa488-MEK5 binding to MEKK3; actives lie on both sides; 0 = blocked by unlabeled MEK5, 100 = vehicle | binding response (% of control), % at 10 µM | 290,000 compounds, 1.4% hits | AID 1529, 2009;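 active means binding response more than 3 SD above or below the average of its plate-row segment, actives on both sides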;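 further: Alexa488 bead fluorescence after subtracting the streptavidin-only scavenger bead signal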
MEKK2 mut-MEK5 = MEK5 binding signal on mutant MEKK2 PB1, primary screen, biochemical, multiplex bead flow cytometry, Alexa488-MEK5 | Alexa488-MEK5 binding to MEKK2 mutant | percent response, % at 10 µM | 290,000 compounds, 0.35% hits | AID 1530, 2009; in the data active means percent response above about 24%, passing the limit was not always enough
GRK2 inh = compounds blocking aptamer binding on GRK2 – biochemical, human GRK2, bead flow cytometry, HTS, primary screen; Beta-adrenergic receptor kinase 1 (Homo sapiens), P25098; FAM-aptamer displacement from GRK2; inhibition of aptamer binding, % at 10 µM; 330,000 compounds, 0.59% hits; AID 488847, 2010;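 active means inhibition of aptamer binding above 40%, roughly 3 SD of noise, on plates passing a quality check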;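 further: median bead fluorescence of bound FAM aptamer so fluorescent compounds give negative values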
Target sequence (P25098 whole entry, looked up): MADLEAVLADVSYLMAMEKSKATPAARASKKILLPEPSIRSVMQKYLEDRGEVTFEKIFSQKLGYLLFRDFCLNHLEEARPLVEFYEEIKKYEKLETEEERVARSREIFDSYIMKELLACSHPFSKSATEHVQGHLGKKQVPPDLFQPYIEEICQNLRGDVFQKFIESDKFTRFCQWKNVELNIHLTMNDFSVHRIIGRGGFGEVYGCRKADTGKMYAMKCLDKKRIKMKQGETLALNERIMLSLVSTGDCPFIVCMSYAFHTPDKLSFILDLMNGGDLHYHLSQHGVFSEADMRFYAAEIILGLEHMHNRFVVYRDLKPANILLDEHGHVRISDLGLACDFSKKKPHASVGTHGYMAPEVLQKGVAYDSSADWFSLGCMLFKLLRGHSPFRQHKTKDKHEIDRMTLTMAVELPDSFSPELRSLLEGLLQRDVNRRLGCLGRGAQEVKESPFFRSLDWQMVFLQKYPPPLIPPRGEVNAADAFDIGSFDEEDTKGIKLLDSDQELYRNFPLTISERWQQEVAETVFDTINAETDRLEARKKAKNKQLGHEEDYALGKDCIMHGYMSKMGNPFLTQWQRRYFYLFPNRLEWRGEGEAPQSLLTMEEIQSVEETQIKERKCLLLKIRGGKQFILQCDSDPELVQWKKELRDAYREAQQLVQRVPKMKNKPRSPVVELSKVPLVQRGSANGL
MEKK2 WT-MEK5 = modulators of MEK5 binding to wildtype MEKK2, primary screen, biochemical, multiplex bead flow cytometry, Alexa488-MEK5 | Mitogen-activated protein kinase kinase kinase 2 (Homo sapiens), Q9Y2U5 | Alexa488-MEK5 binding to MEKK2 WT; actives lie on both sides | binding response (% of control), % at 10 µM | 290,000 compounds, 1.1% hits; in the data active means binding response below about 67% or above about 130%
MEKK2wt confirm = modulators of MEK5 binding to wildtype MEKK2, confirmation, biochemical, single concentration, multiplex bead flow cytometry; shares compounds with MEKK3 PB1 HTS; Alexa488-MEK5 binding to MEKK2 WT; actives lie on both sides; binding response (% of control), % at 10 µM; 5,900 compounds, 2.4% hits; AID 1892, 2009; in the data active means binding response below about 16% or above about 210%; inactive means in between
MEKK2mut confirm = mutant MEKK2 PB1-MEK5 binding signal retest – biochemical, single concentration, multiplex bead flow cytometry, confirmation; shares compounds with MEKK3 PB1 HTS; Alexa488-MEK5 binding to MEKK2 mutant; percent response, % at 10 µM; 5,900 compounds, 2% hits; in the data active means percent response mostly above about 71%, no sharp cut-off; inactive means mostly below about 38%;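 further: higher means compound restores mutant binding toward wildtype level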
MEKK3-MEK5 inh = MEKK3 wild-type PB1 binding to MEK5, inhibitors, confirmation, biochemical, bead multiplex flow cytometry, single concentration, wildtype. shares compounds with MEKK3 PB1 HTS. Alexa488-MEK5 binding to MEKK3; stronger effect = lower value. binding response (% of control), % at 10 µM. 5,900 compounds, 1.8% hits;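 active means binding response below 72% of control, or above a set upper limit, though filed actives all read lower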;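 further: 100% = DMSO only wells and 0% = binding blocked by excess unlabeled MEK5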
Active calls of the source: *; / = no result shown; [ ] = dose if it differs, or a comment.

SMILES | MEKK3 PB1 HTS | MEKK2 mut-MEK5 | GRK2 inh | MEKK2 WT-MEK5 | MEKK2wt confirm | MEKK2mut confirm | MEKK3-MEK5 inh
O=C(NCc1ccc2c(c1)OCO2)C(=O)NCC(c1ccco1)N1CCN(c2ccccc2)CC1 (stereo not drawn) | 136* | 15 | 0 | 119 | 97 | -10 | 101
Cc1[nH]n(-c2cccc3ccccc23)c(=O)c1/C=N/NC(=O)c1cccc([N+](=O)[O-])c1 | 61*[inhibitor] | -1 | 2 | 91 | 97 | -5 | 100
COc1ccc(-c2cn(-c3ccccc3)nc2CO)cc1 | 98 | -4 | 0 | 97 | / | / | /
O=C(Nc1ccc2oc(-c3ccc(F)cc3)nc2c1)c1ccccc1F | 90 | -3 | 2 | 95 | / | / | /
Cc1cc(C)c2nc3sc(C(=O)N4CCOCC4)c(N)c3cc2c1 | 29*[inhibitor] | -13 | 0 | 17*[inhibitor] | 102 | 0 | 97
CCn1c(O)c(C=NCc2ccccc2)sc1=S | 97 | -3 | 4 | 98 | / | / | /
C=CCN1c2ccccc2[C@]23C[C@@H](C(=O)OC)N(C(=O)c4ccco4)C2=NC(C(=O)OC)=C(C(=O)OC)[C@H]13 | 128* | 2 | 0 | 145* | 95 | -9 | 97
CC(=O)c1c(C)[nH]c(C(=O)CSc2nnc(-c3ccco3)o2)c1C | 152* | 7 | 2 | 127 | 97 | -6 | 100
Cc1cc(NC(=S)N(CCN2CCCCC2)Cc2ccco2)ccc1Cl | 106 | 12 | 0 | 124 | / | / | /
CC(=O)NC1=NN(C(C)=O)C(c2ccco2)S1 (stereo not drawn) | 93 | 1 | 0 | 94 | / | / | /
O=C(O)CCS(=O)(=O)Cc1ccccc1F | 2.0*[inhibitor] | -46 | 1 | 2.0*[inhibitor] | 108 | 5 | 105
O=C(CN1CCN(S(=O)(=O)c2ccc(Br)cc2)CC1)N/N=C/c1ccco1 | 162* | 1 | 0 | 108 | 103 | 5 | 100
COc1c(F)c(F)c(C(=O)O)c(Nc2cccc(C)c2)c1F | 121 | 0 | 1 | 108 | / | / | /
CN(C)Cc1ccc(-c2nc3cccc4c3n2CCNC4=O)cc1 | 99 | -4 | 1 | 93 | / | / | /
CC(C)C[C@H](NC(=O)C1CC(=O)N(c2ccc3c(c2)OCO3)C1)C(=O)NC1CCCC1 (stereo partly drawn) | 101 | 1 | 4 | 101 | / | / | /
Cc1ccc2occ(CN3CCN(Cc4ccccc4)CC3)c(=O)c2c1 | / | / | 0 | / | / | / | /
CCN1CCN(Cc2ccc(NC(=O)c3ccc(C)c(NC(=O)c4c[nH]c5cc(C(F)(F)F)ccc5c4=O)c3)cc2C(F)(F)F)CC1 | 115 | 83* | / | 199* | 224* | 131* | 93
Cc1ccc(C(=O)N/N=c2\sc3ccccc3n2C)cc1 | 136* | 0 | 3 | 105 | 104 | 0 | 105
Cc1noc(/C=C/c2cccs2)c1S(=O)(=O)N1CCC(C(=O)NCCCN2CCCC(C)C2)CC1 (stereo not drawn) | 109 | 33 | 0 | 152* | 146 | 34 | 108
CN(C)CCCN(C(=O)CCOc1ccccc1)c1nc2c(F)cccc2s1 | 105 | 41 | / | 146* | 142 | 24 | 106
Cc1ccc2cccc(Oc3nnnn3-c3ccccc3)c2n1 | 105 | 2 | 0 | 105 | / | / | /
Cc1ccc(S(=O)(=O)NCCc2cccs2)cc1 | 128* | 21 | 0 | 121 | 108 | 1 | 106
COc1ccc(Oc2nc3ccccc3nc2C(F)(F)F)cc1 | 99 | 5 | 0 | 97 | / | / | /
Cc1ccnc2nc(C(=O)OCC(=O)NCCc3ccc(Cl)cc3)nn12 | 135* | 0 | 0 | 104 | 69 | -24 | 62*
COc1ccccc1C(CCNCc1ccccc1)c1ccc(OC(C)C)cc1 (stereo not drawn) | 110 | 24* | 3 | 158* | 148 | 30 | 108
SMILES | MEKK3 PB1 HTS | MEKK2 mut-MEK5 | GRK2 inh | MEKK2 WT-MEK5 | MEKK2wt confirm | MEKK2mut confirm | MEKK3-MEK5 inh
CCCCn1c(O)c(/C=C/C=C/C=Nc2ccccc2)sc1=S | 21*[inhibitor] | -29 | 1 | -5.0* | 22 | -27 | 35*
CCCCC(NC(=O)Cc1c(C)c2cc3c(C)c(C)oc3c(C)c2oc1=O)C(=O)O (stereo not drawn) | 101 | 6 | 0 | 102 | / | / | /
Cc1ccc(NC(=O)CSc2nnc(NC(=O)c3ccco3)s2)cc1 | 98 | -1 | 1 | 101 | / | / | /
OCCCCNCc1cc(Br)ccc1OCc1ccccc1F | 103 | 24 | 1 | 148* | 157 | 32 | 109
CN1CCN(C(=O)/C(=C/c2cccs2)NC(=O)c2cccs2)CC1 | 72*[inhibitor] | 0 | 1 | 101 | 107 | 3 | 103
CC1(C)NC(=O)N(CC(O)Cn2nnc3ccccc32)C1=O (stereo not drawn) | 80*[inhibitor] | -12 | 2 | 88 | 115 | 11 | 105
COc1ccccc1N1CCN(C(=O)Nc2cccc(Cl)c2)CC1 | 95 | 3 | 0 | 98 | / | / | /
Cc1n[nH]c(C)c1Sc1ccccc1N=Cc1cc(Cl)cc([N+](=O)[O-])c1O | 90 | -4 | 0 | 86 | / | / | /
Cc1cccc(C)c1NC(=O)CCS(=O)(=O)c1ccc(Br)cc1 | 99 | 0 | 2 | 98 | / | / | /
Cc1cccc(NC(=O)CN2C(=O)N/C(=C\c3ccc(-c4cccc(C(=O)O)c4)o3)C2=O)c1 | 70*[inhibitor] | -31 | 0 | 52*[inhibitor] | 105 | 8 | 109
Cc1ccc2occ(C3NC(C(=O)O)CS3)c(=O)c2c1 (stereo not drawn) | 93 | -2 | 3 | 95 | / | / | /

Compound activity deposited in PubChem by NMMLSC.
